HTT cytoprotect = qHTS Multiplex Assay to Identify Dual Action Probes in a Cell Model of Huntington: Cytoprotection (ATP); 230,000 compounds, 0.14% hits; Potency, µM (top dose mostly 56.4 µM), for inactives: cytoprotection (ATP increase), most hits filed as activators; AID 1471, 2008; PC12 HTT-Q103 induced, cytoprotection, ATP luminescence, 40 h; further: potency means the concentration at half of the fitted maximal effect; % of control where 0% means no effect; nearly all actives have a fitted effect of over 45% in size
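Readout: ATPlite luminescence (ATP level). Model: stable PC12, inducible Htt exon1 Q103-GFP. Inducer: tebufenozide, 100 nM final. Compounds: dose series. No G418 in medium.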
GLA spleen mod = qHTS Assay for Inhibitors and Activators of Human alpha-Galactosidase From Spleen Homogenate | Alpha-galactosidase A (Homo sapiens), P06280 | human spleen homogenate, 4MU-alpha-Gal fluorescence, 40 min | Potency, µM (series often up to 80 µM), without a hit: at the highest dose activity change, negative = inhibition, actives largely listed as inhibitors | 240,000 compounds, 0.008% hits | AID 2107, 2009;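 further: potency means the concentration at half of the fitted maximal effect; 0% = enzyme with vehicle and -100% = no enzyme basal signal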
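Human spleen homogenate (1 ug) as enzyme source, 4-methylumbelliferyl-alpha-D-galactopyranoside 1 mM final, citrate/phosphate pH 5.0 with 0.01% Tween-20. Compounds 40 min at 37C, NaOH/glycine stop; fluorescence Ex 365/Em 440, Hill-fit AC50.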
HttQ103 aggreg = qHTS Multiplex Assay to Identify Dual Action Probes in a Cell Model of Huntington: Aggregate Formation (GFP). PC12 HttQ103-GFP aggregates, Acumen cytometry, 40 h. Potency, µM (titrated, usually from 46.1 µM), for the others: at the top dose activity change, negative = inhibition, most hits filed as inhibitors. 220,000 compounds, 1.1% hits. AID 1688, 2009; further: potency means the concentration at half of the fitted maximal effect; on the % scale 0 is the no-effect control and ±100 the full control effect; nearly all actives have a fitted effect of over 60% in size
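Aggregates are detected as GFP objects 1–25 µm with signal 6 STDEV over background in lysates of induced PC12 cells. These carry Huntingtin exon 1 with 103 glutamines fused to GFP under an ecdysone promoter; compounds titrated.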
GLA inh pH 4.5 = qHTS Assay for Inhibitors of Human alpha-Galactosidase at pH 4.5; Alpha-galactosidase A (Homo sapiens), P06280; purified enzyme, 4-MU-alpha-Gal fluorescence, pH 4.5; activity change, negative = inhibition, % at 105 µM; 230,000 tested, under 10 active; AID 1467, 2008;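 further: 0% = full activity with enzyme and -100% = basal without enzyme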
Target sequence (P06280 whole entry, looked up): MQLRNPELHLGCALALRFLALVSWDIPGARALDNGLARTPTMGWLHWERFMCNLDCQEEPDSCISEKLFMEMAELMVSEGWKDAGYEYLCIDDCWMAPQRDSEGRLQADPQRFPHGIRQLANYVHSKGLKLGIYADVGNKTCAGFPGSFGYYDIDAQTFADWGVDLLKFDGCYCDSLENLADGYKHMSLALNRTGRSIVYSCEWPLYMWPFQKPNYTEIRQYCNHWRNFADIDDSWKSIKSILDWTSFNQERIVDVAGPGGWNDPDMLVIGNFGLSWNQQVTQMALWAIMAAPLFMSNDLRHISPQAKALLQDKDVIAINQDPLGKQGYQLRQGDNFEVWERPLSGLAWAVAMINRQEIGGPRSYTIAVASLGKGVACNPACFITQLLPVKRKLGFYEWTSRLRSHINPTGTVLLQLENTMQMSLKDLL
An asterisk follows results filed as active; ! = not active in a repeat; [ ] = another dose, or the depositor's remark. In the library only some 1.2% were active in any assay of this set; here they are far more common. The call rests on the fitted dose curve; in most records, active means well fitted curve in the direction sought with a large enough effect; inconclusive means small, poorly fitted or top-dose-only effect, or another doubt; inactive means no such curve, though single readings can be large; an effect the other way counts as inactive or inconclusive.

Screening C=CC1=C(C)C2=NC1=CC1=NC(=CC3=NC(=CC4=NC(=C2)C(C)=C4CCC(=O)O)C(CCC(=O)O)=C3C)C(C=C)=C1C.[Zn] returned HTT cytoprotect -35%[1.9 µM], GLA spleen mod 4% and GLA inh pH 4.5 -18.
`Cc1cccc(C)c1NC(=O)C(NC=O)c1ccc(Cl)cc1` (configuration not stated) gave HTT cytoprotect -3%[10 µM], GLA spleen mod -3%, HttQ103 aggreg -18% and GLA inh pH 4.5 -4.
Screening O=C(O)C1CC(CCCP(=O)(O)O)CCN1 (configuration not stated) returned GLA spleen mod 8%.
Screening Cc1cccc(C(=O)CC(=O)c2cc(Cl)ccc2O)c1 returned HTT cytoprotect -45%, GLA spleen mod 1%, HttQ103 aggreg 13µM* and GLA inh pH 4.5 -9.
For CC(C)([CH2][Sn]([CH2]C(C)(C)c1ccccc1)([CH2]C(C)(C)c1ccccc1)[O][Sn]([CH2]C(C)(C)c1ccccc1)([CH2]C(C)(C)c1ccccc1)[CH2]C(C)(C)c1ccccc1)c1ccccc1 the results were GLA spleen mod -5%.
Screening CC(C)(C)NC(=O)Nc1ccc(F)c(Cl)c1 returned HTT cytoprotect -26%, GLA spleen mod 6%, HttQ103 aggreg 13µM* and GLA inh pH 4.5 -18.
For c1ccc2c(c1)oc1c(NCc3ccc4c(c3)OCO4)ncnc12 the results were HTT cytoprotect 4%[10 µM], GLA spleen mod 7%, HttQ103 aggreg 11µM* and GLA inh pH 4.5 4.
Screening CNC(=O)c1nnsc1S(=O)(=O)c1ccc(Cl)cc1 returned HTT cytoprotect -140%, GLA spleen mod 5%, HttQ103 aggreg 3.2µM* and GLA inh pH 4.5 3.
O=S(=O)(Nc1cccnc1)c1ccccc1 was read as HTT cytoprotect -25%, GLA spleen mod -11%, HttQ103 aggreg 4% and GLA inh pH 4.5 10.
For COc1cc2c(cc1OC)[C@H](c1ccccc1)CN(C)CC2 the results were HTT cytoprotect -13%[1.9 µM].
For N#CCCn1c(=O)c(-c2ccc(Cl)cc2)nc2cnc(N3CCNCC3)nc21 the results were HTT cytoprotect -91% and GLA spleen mod inconclusive.
`O=c1cnc2cnc(N3CCNCC3)nc2n1C1CC1` gave HTT cytoprotect 28% and GLA spleen mod -2%.
`COc1cc([N+](=O)[O-])cc(/C=N/NC(=O)C(C)Nc2cccc(C)c2)c1O` (configuration not stated) gave HTT cytoprotect 25%[10 µM], GLA spleen mod -1%, HttQ103 aggreg 10µM* and GLA inh pH 4.5 -12.
`CCC(C)(C)C(=O)O[C@@H]1C[C@@H](C)C=C2C=C[C@H](C)[C@H](CC[C@@H]3C[C@@H](O)CC(=O)O3)[C@H]21` gave HTT cytoprotect -72%, GLA spleen mod -15% and GLA inh pH 4.5 inconclusive.
`CC1Cc2ccccc2N1C(=O)CN(C)S(=O)(=O)c1cccc2cccnc12` (configuration not stated) gave HTT cytoprotect -18%, GLA spleen mod 4%, HttQ103 aggreg 0.032µM* and GLA inh pH 4.5 2.
`O=C(c1cnn(-c2ccccc2)c1)c1ccccc1O` gave HTT cytoprotect 2%[10 µM], GLA spleen mod -4%, HttQ103 aggreg 11µM* and GLA inh pH 4.5 2.
O=C(O)CN(CC(=O)O)c1ccccc1OCCOc1ccccc1N(CC(=O)O)CC(=O)O was read as GLA spleen mod -12%.
For O=C(c1nnsc1S(=O)(=O)c1ccc(Cl)cc1)N1CCOCC1 the results were HTT cytoprotect -161%, GLA spleen mod -3%, HttQ103 aggreg 13µM* and GLA inh pH 4.5 -3.
`Cc1cc(N/N=C/c2ccc(Cl)cc2)nc(NCc2ccccc2)n1` gave GLA spleen mod -21%, HttQ103 aggreg 13µM* and GLA inh pH 4.5 0.
Screening Cc1ccccc1N(CC(=O)N/N=C/c1cc(C)n(-c2ccccc2C)c1C)S(C)(=O)=O returned HTT cytoprotect -6%, GLA spleen mod 6%, HttQ103 aggreg 18µM* and GLA inh pH 4.5 4.
O=C(N/N=C/c1cccc(F)c1)c1c(O)c2ccccc2[nH]c1=O was read as HTT cytoprotect -1%[10 µM], GLA spleen mod 0%, HttQ103 aggreg inconclusive and GLA inh pH 4.5 9.
For CCS(=O)(=O)c1ccc(Sc2nncn2C)c([N+](=O)[O-])c1 the results were HTT cytoprotect -165%, GLA spleen mod -14%, HttQ103 aggreg 11µM* and GLA inh pH 4.5 -12.
`O=C(CCN1C(=O)COc2ccccc21)NCCN1CCc2ccccc2C1` gave HTT cytoprotect -21%, GLA spleen mod 12%, HttQ103 aggreg 13% and GLA inh pH 4.5 -17.
`O=C(N/N=C/c1cc([N+](=O)[O-])ccc1O)c1cc(-c2ccccc2)nc2ccccc12` gave HTT cytoprotect 41%[10 µM], GLA spleen mod 4%, HttQ103 aggreg -5% and GLA inh pH 4.5 -14.
Screening O=C(CSc1ncn[nH]1)Nc1nc(-c2ccccc2)ns1 returned HTT cytoprotect 3%[0.074 µM], GLA spleen mod 4%, HttQ103 aggreg 22µM* and GLA inh pH 4.5 -1.
O=C(c1ccco1)N1CCn2cccc2C1c1ccccc1 (configuration not stated) was read as HTT cytoprotect 0.89µM*, GLA spleen mod -20%, HttQ103 aggreg -5% and GLA inh pH 4.5 -1.
`O=C(N/N=C/c1cc(Cl)ccc1O)C(=O)Nc1ccccc1OC(F)(F)C(F)F` gave GLA spleen mod 5%, HttQ103 aggreg inconclusive and GLA inh pH 4.5 0.
For CCC1CCCCN1C(=O)CSc1nc2ccsc2c(=O)n1Cc1ccccc1 (configuration not stated) the results were HTT cytoprotect -33%, GLA spleen mod 3%, HttQ103 aggreg 16µM* and GLA inh pH 4.5 14.
Screening CC(C(=O)N1CCCCC1)N1C(=O)c2ccccc2C1=O (configuration not stated) returned HTT cytoprotect 3%, GLA spleen mod 15%, HttQ103 aggreg 32µM* and GLA inh pH 4.5 1.
COc1cccc(-c2nccc(NCCc3c[nH]c4ccc(OC)cc34)n2)c1 was read as HTT cytoprotect -80% and GLA spleen mod inconclusive.
For Cc1nn(C)c(Cl)c1/C=C/C(=O)O the results were HTT cytoprotect 4%[10 µM], GLA spleen mod -8%, HttQ103 aggreg 2% and GLA inh pH 4.5 -2.
c1ccc(C2OC3c4cccc5cccc(c45)C3N2c2ccccc2)cc1 (configuration not stated) was read as HTT cytoprotect 25%[10 µM], GLA spleen mod -1%, HttQ103 aggreg 11µM* and GLA inh pH 4.5 2.
Screening CCCNCc1cc(Br)ccc1OCC(=O)NCCc1ccccc1 returned GLA spleen mod -2%, HttQ103 aggreg -10% and GLA inh pH 4.5 -8.
CCN(c1ccc(OC)cc1)c1ncnc2nc[nH]c12 was read as HTT cytoprotect -30%[10 µM], GLA spleen mod -3%, HttQ103 aggreg 5.6µM* and GLA inh pH 4.5 7.
For CCC(C(=O)NNC(=O)c1cnccn1)c1ccccc1 (configuration not stated) the results were HTT cytoprotect 2%[10 µM], GLA spleen mod 4%, HttQ103 aggreg 7.9µM* and GLA inh pH 4.5 2.
`COc1ccc(S(=O)(=O)N2CCC(c3cc(-c4cccc5ccccc45)n[nH]3)CC2)cc1` gave HTT cytoprotect -54%, GLA spleen mod 5%, HttQ103 aggreg inconclusive and GLA inh pH 4.5 inconclusive.
